D1 potentiator: potentiators of human D1 dopamine receptor; HEK293 TREx D1 cells, calcium flux, dopamine EC20 potentiation; 360,000 compounds, 0.036% hits; potentiation, % at 10 µM; in the data active = potentiation above about 30%; also: 0% is about no effect
D1 ag: activates the human D1 dopamine receptor; AID 504660; P21728; activation, % at 2 µM; HEK293 T-REx D1 cells, calcium flux, agonist mode; 360,000 compounds, 1% hits; also: 0% is about no effect
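Inducible HEK293 T-REx D1 cells, force-coupled to calcium signalling, were plated at 4000 cells/well with tetracycline and held overnight at 30 C. After no-wash calcium dye loading, compound-evoked calcium rise over 180 s flagged agonists.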
TRHR ag: agonists of human TRH receptor. TRHR cells, calcium flux fluo-8, FDSS agonist mode. activation, % at 2 µM. 360,000 compounds, 0.18% hits. AID 493084; also: 0% is about no effect
Target sequence (P34981 whole entry, looked up): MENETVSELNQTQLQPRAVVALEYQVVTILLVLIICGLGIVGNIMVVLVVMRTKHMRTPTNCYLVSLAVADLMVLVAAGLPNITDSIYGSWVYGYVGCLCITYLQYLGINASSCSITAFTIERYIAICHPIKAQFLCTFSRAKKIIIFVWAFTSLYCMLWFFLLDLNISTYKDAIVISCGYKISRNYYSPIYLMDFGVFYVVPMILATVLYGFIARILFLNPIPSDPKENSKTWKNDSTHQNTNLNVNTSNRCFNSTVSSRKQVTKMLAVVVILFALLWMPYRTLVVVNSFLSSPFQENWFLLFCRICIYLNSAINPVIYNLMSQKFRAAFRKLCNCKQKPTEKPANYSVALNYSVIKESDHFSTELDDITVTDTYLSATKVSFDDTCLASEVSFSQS
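In this calcium-flux screen, cells bearing human TRHR are dye-loaded with fluo-8, baselined for 10 cycles, then exposed to library compounds; positive kinetic calcium responses during the agonist phase mark hits, with TRH as control.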
TRHR enhancer: allosteric enhancers of human TRH receptor; P34981; TRHR cells, fluo-8 calcium fluorescence, EC20 TRH enhancement; enhancement, % at 2 µM; 360,000 compounds, 0.66% hits; AID 493056; in the data active = enhancement above about 30%; also: 0% is about no effect
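Enhancer read-out: after compound pinning and an initial kinetic agonist-mode read, an EC20 of TRH (10 nM final) was injected and fluo-8 calcium signal (Ex 480/Em 530) followed at 1 s/cycle for 100 cycles in TRHR-expressing cells.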
D1 antagonist: human D1 dopamine receptor antagonism; activity change, negative = inhibition, % at 10 µM; HEK293 TREx D1 cells, calcium flux, dopamine EC80; active compounds read low; 360,000 compounds, 3.2% hits; in the data active = activity change below about -30%; also: % is scaled to controls: 0 for no effect and ±100 for the full control effect
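HEK293 T-REx cells expressing inducible, force-coupled D1 receptor; no-wash Ca dye, 30–90 min RT. Cmpd → 180 s read at 1 Hz → EC80 DA → 180 s read.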
* = called active by the depositor; nt = no result shown; ! = not active in a repeat. Compounds with a hit are over-represented: about 4.7% of the library has one in this group of screens. Rule as the data show it, unless noted: active = activation above about 30%; inactive = the rest.

SMILES | D1 potentiator | D1 ag | TRHR ag | TRHR enhancer | D1 antagonist
COc1cc2cc(CNc3ccccc3)c(=O)n(CC(=O)Nc3cc(C)cc(C)c3)c2cc1OC | -1 | 16 | 34* | 0 | 15
CC1CCN(C(=S)NC(=O)c2cccc([N+](=O)[O-])c2)CC1 | 4 | 2 | 0 | 1 | 12
OC(CC#CCN1CCCC1)(c1ccccc1)c1ccccc1 | -6 | 1 | 1 | -3 | 9
CCOC(=O)C(Cc1c[nH]c2ccccc12)NC(=O)COc1ccc(CC)cc1 (configuration not stated) | 0 | 3 | -1 | -4 | 1
CCOc1ccc(C(=O)c2oc3ccccc3c2NC(=O)Cc2coc3ccc(CC)cc23)cc1 | 0 | 3 | 0 | -6 | -10
CC(=O)NC(c1cc(Cl)c2cccnc2c1O)C1CC1 (configuration not stated) | 4 | 4 | 0 | 12 | -55*
Cc1ccc(C2CC(c3ccco3)=NN2S(C)(=O)=O)cc1 (configuration not stated) | -3 | 1 | -1 | 0 | -35*
O=S(=O)(c1ccc(Cl)cc1)c1nnn2c1nc(NCc1cccs1)c1sccc12 | -4 | 2 | 1 | -5 | -22
Cn1c(=O)n(CC(=O)O)c(=O)c2c1nc1n2CCS1 | -9 | 1 | -1 | 40*! | -10
N#Cc1cc(Cl)c(N2CCOCC2)cc1C#N | -2 | 3 | 1 | -3 | nt
Cc1ccc(C)c(S(=O)(=O)N2CCN(C(=O)CCc3c[nH]c4ccccc34)CC2)c1 | -5 | 1 | 0 | 2 | -35*
CC1CCN(S(=O)(=O)c2cc(C(=O)NCc3ccc(N(C)C)cc3)n(C)c2)CC1 | -3 | -1 | -1 | -4 | -6
O=C(Nc1ccsc1C(=O)O)c1ccccc1Cl | 3 | 2 | 0 | -3 | 2
COc1ccc(N2CCN(CCCNC(=O)Nc3ccccc3Cl)CC2)cc1 | -4 | 12 | -1 | -1 | -6
COC(=O)C1CCN(c2csc3ccc(C)cc3c2=O)CC1 | 0 | 1 | 0 | 1 | 1
CC(Oc1ccc(Cl)cc1Cl)C(=O)NNC(=O)C(=O)N1CCCCC1 (configuration not stated) | -1 | 1 | 1 | 1 | -86*
Cc1oc(-c2ccc(C(=O)N(C)Cc3ccccc3)cc2)nc1CN1CCc2ccccc21 | -2 | 1 | 0 | 0 | 7
Cc1ccc(-c2c(CN3CCN(c4cc(Cl)ccc4C)CC3)csc2C)cc1 | -1 | 1 | 0 | -3 | 2
COc1ccc(C(CCNCc2ccccc2)c2ccc(F)cc2)cc1 (configuration not stated) | -4 | 29 | 2 | 2 | 4
CCOC(=O)C1=C(CC)OC(N)=C(C#N)C1c1ccc(OC)c(OC)c1OC (configuration not stated) | -6 | 0 | 0 | -2 | -32*
OCCNCC(O)CN1c2ccccc2Sc2ccccc21 (configuration not stated) | -11 | 7 | 2 | -3 | -31*
Cc1ccc(C(=O)N/N=C/C=C/c2ccccc2)cc1 | -1 | 8 | 1 | -2 | -36*
O=S(=O)(Nc1ccc(Br)cc1)c1cccc(NC(=S)NCCN2CCOCC2)c1 | -5 | 52* | 1 | -2 | 3
CC1CCN(S(=O)(=O)c2ccc3c(c2)oc(=O)n3CC(=O)NCc2ccc(F)cc2)CC1 | 1 | 87* | 7 | 0 | -57*
COC(=O)c1oc2ccccc2c1NC(=O)c1ccccc1O | -6 | 14 | -1 | 9 | -43*
CO/N=C(\Cn1ncc(N2CCCC2)c(Cl)c1=O)c1ccc(Cl)cc1 | -3 | 4 | -1 | -1 | -46*
COc1cccc(N2CCN(C(=O)c3cc4c(s3)CCCCC4)CC2)c1 | -8 | 2 | 0 | 4 | -11
Cc1ccc(-n2nc(C)c3c(C)cc(=O)n(CC(=O)Nc4cc(Cl)ccc4C)c32)cc1 | -2 | 1 | 0 | 6 | 6

From PubChem
